# From PubChem BioAssay AID1508600 (Functional Genomics Laboratory (NCATS/FGL), 2020)
# Hit rate of the full screen: of about 53,000 sequences, about 3,700 (7%) were called active. Many of the other results were omitted from the sample, so actives are more common in it than they were. Unmarked numbers belong to inactive results.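 The calls were made as follows: active = gene knockdowns whose robust z-score for IL-1 alpha signal is at least 2 or at most -2, so actives lie on both sides; inactive = the rest.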
# Test: Components of the Cytosolic LPS Sensing Pathway: Gene Identification via Genome-wide siRNA Screen;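 also: robust z of the log signal after scaling to non-targeting control siRNA wells of the plate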
# Conditions: RAW264.7 macrophages, IL-1a HTRF, actives lie on both sides, screened at 100 nM (by protocol), cells primed 5 h with Pam3CSK4 first
# How it was run: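 Cells (RAW264.7, 1×10^4 per well) were transfected with siRNA at 100 nM and cultured 48h at 37 degrees C. Pam3CSK4 was added for 5 hours; LipidA transfection followed for 24 hour. IL-1a was then measured by HTRF.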
row,Sequence,z-score
1,GGGAUAAAGAGCAAAGAAUTT against Trdv2-2,-0.466
2,GGGUGCUGUCAACAUAUGATT against Gabrq,0.67
3,UAAAUACUUACCAGCUGGATT against Olfr1306,1.06
4,GGCUCAGACCUGGAUACAUTT against Oas1e,-2.31 (active)
5,GGGCUUUAUUCAUCCACUCTT against 1700067P10Rik,1.52
6,GGAAUUUUCUACAUGUGUGTT against Lim2,-2.12 (active)
7,CCCAGAAUUAAACAUAGCUTT against Rrh,0.0181
8,GGAUGAUAAAGACAAAGUATT against Ppm1g,-0.921
9,GGCCAUGGAAAAAUCUCAGTT against Dtna,0.557
10,GCUUCAAUAACUGCGCAAGTT against Zkscan2,0.547
11,GCUAUGUCAACAGUAACAUTT against Mmel1,-0.683
12,GGGAGAGAUGUCAUUGCACTT against Eif4a3,-1.9
13,GGAGCUGAAUCAUUAUCUGTT against Rabep1,-0.0512
14,GGGAUUGGAAGAGAAAUGGTT against Hsd11b1,0.362
15,GGUCUCUCGGACUUUUUCCTT against Adipor1,-0.765
16,GGCAGCUAAACUGUGUUAUTT against Tex11,-1.36
17,GGGUAGCUUUAAAUAAAGGTT against Olfr801,2.47 (active)
18,CCUGGUCAAUCGAUUCAUATT against 5330416C01Rik,-0.12
19,CGAUGCUGACUGAGAUCAUTT against Rad23a,1.39
20,CCUGAAUUCAGUCUGUUUUTT against Depdc1b,-0.931
21,CCAUGUUCCAGUUAAUGACTT against Ptch1,-0.419
22,GGACAAAGAAACUCAUAGGTT against A530021J07Rik,0.737

row,Sequence,z-score
1,GGUCAGUAUCAGAAUGAUCTT against Rft1,-0.831
2,GCACUAGCUAAUAAUGCAATT against Oxsm,-1.54
3,CCGAGUUCGGGUAUCUUGGTT against Grwd1,-0.885
4,GGGCAUUUUAACCAAAUGATT against Marchf11,0.544
5,GGGCAAUUUGGACUGUUUUTT against Jam3,-0.973
6,GGGUCUCUAUGGAAUCAAUTT against Ldha,2.83 (active)
7,GGAAGAGAGCAGAAAGAAGTT against Trim35,-0.135
8,GGAUCCAAGGCAAAGAUGUTT against Fto,1.73
9,CCUAUAUGACAAAAGACAGTT against Glra2,-0.168
10,GCACAGAGGUCAGUUAAAGTT against St8sia3,1
11,GAGGGAUAUGUGAAGCCUCTT against Mospd3,-0.806
12,GGACAUCUUUUCAAACGUGTT against Acap1,-1.09
13,CCUUCUAGAGUACAUCAUATT against Prl7d1,0.298
14,GGAAAUCAAAGAGAAAGUUTT against Rassf3,-0.748
15,CCUAUCGAGUGAAAGUAAATT against Abcg2,-0.304
16,GGCAGAAUAUGAGUUUGAUTT against Camk1d,-0.161
17,CCAAGUUCGUGACAAACAUTT against Trpv1,-0.0275
18,GGACCUAAACAACGUGUUGTT against Klf2,2.74 (active)
19,GGCCAUUGUUACUGGAAAATT against Elmo2,-0.353
20,GGGCGACAUCUUUAGCAAATT against Sh3bp4,-0.0472
21,GGCUAUGUUCACCUGUGGATT against Kbtbd12,-2.66 (active)
22,GCUUGUUCACCCAGUUAUGTT against Hexdc,1.15

row,Sequence,z-score
1,GGCCCUUCUGGACUAUCAUTT against Ccdc83,3.39 (active)
2,CCCUACCCAGUUUCAGUUGTT against Phf12,0.206
3,GCUUGUGGAUUCGAUUUGGTT against Gtf3c5,0.485
4,CGGGAAGCAUCACUAUUUCTT against Nabp1,-0.822
5,GGUCCUACUAUAACCUGCGTT against Gdf3,-0.103
6,GGUCAUUGAUCUCAGCAACTT against Optc,-0.427
7,GCAAGCACGUCAGAAUCUCTT against Pln,2.32 (active)
8,GGCUUAAGUGUGCAGCUACTT against B3gnt4,-0.479
9,GGCUUUCAUGUGCCGUUUUTT against Gstm5,2.39 (active)
10,GCCAGGACAAUCUGACUAUTT against Napsa,3.48 (active)
11,CCAUGUCGUAUGUGAUUCUTT against Hils1,-0.528
12,GCUGGGUGAUAAACAAUGUTT against Rhbg,3.42 (active)
13,GUGAUGUCACUAAUGCCAATT against Cd99,0.628
14,GCCAAGUGGUGACAUCAACTT against Ralgds,2.7 (active)
15,GGAUCUAUGGACGACCUUCTT against Kcnj10,-0.643
16,GGGCUAAAGCCUUCAACACTT against Olfr923,0.315
17,GCUACAGGUCAAUGUCGUGTT against Tcte2,-1.61
18,GGAUAGUCAGAAAUGGAAATT against Chmp4c,-0.43
19,GGUGAUUGUUAGAGUUAAATT against Syt4,0.934
20,GGCUGUUUGGCUUGUUUAATT against Golga7,1.82
21,GGAGAAGAAGAAAAAGUCATT against BC005537,-0.495
22,CCCGACCACGUGUUUAUUGTT against Tnfsf12,-1.68

row,Sequence,z-score
1,CCACUGGACAGGAACAAAGTT against Rims1,-1.2
2,CCAAGUCGUAAUCUAGAAGTT against Scn7a,0.191
3,GGUCAGAAGAGAUCAAAAGTT against Ttc23,-0.0386
4,GAAGCGAUGCUCAGAUCCATT against Serpina1d,0.136
5,GCGACCAGGACCGCGUCAATT against Sox3,-1.07
6,GGCAGCUCUGACUUUAUAATT against Klhdc3,-1.63
7,GGAAUAUUCACAGUCCGAGTT against Zfand3,-2.18 (active)
8,GGUCAACAUUUGCUGUAAGTT against Inhba,-0.599
9,GGAGAUCCCGUCACUAUCUTT against Lrrc61,-0.439
10,GGUUAGUAGUCUUCUUAUCTT against Olfr1173,0.291
11,GGAAGAUCUCUUGUCUGCUTT against Mtcp1,-0.269
12,GCAAAUAAGAUUGCGUCUGTT against Cpa2,2.89 (active)
13,CCGGUUUCAAAUUGCCACUTT against Psmb4,-2.73 (active)
14,GGAAGAGGAAUAUUACCAGTT against Marveld3,-2.16 (active)
15,GCUUUAGUGACGGCUCGAATT against Zscan2,2.07 (active)
16,CCCUAUUUGACAAAUUCCUTT against Cdo1,0.245
17,CCUUUAUGGGACACUAUUUTT against Alb,0.588
18,UUUACUAGACCUGAUGGCUTT against Olfr815,0.732
19,GGUUUUUUGUAGCAAACAGTT against Phc2,-2.7 (active)
20,CUGUUACCUAUCCCUCAUCTT against Sstr3,-0.663
21,GGAAUUAGAGACUGCGGAATT against Zfp821,0.422
22,GGCUGCCAAGAAAAUCUAUTT against Rab14,0.363

row,Sequence,z-score
1,GGUGAUGAAAGGGAAUGGCTT against Rnf25,-2.53 (active)
2,CAAUAACACUGGUGCCGACTT against Adam34l,1.73
3,GGACCAUGUGAUAAUAUCGTT against Als2,-0.599
4,GGUUCUGGUUGAUAGAGAUTT against 4931428L18Rik,0.373
5,GGCCAAAGCUGAUAUGACATT against Ankef1,2.23 (active)
6,GCAAGUUCGAAUCCUCCGUTT against Dach2,4.72 (active)
7,GGAGUCCGCUCAGAAUUUGTT against Lhpp,-0.194
8,GGUUUUCCAUCUCCUCCAGTT against Klrc1,0.789
9,GGUGUUCAGACUACCCUCUTT against Serpina3m,-1.16
10,GCCUUUGUGGACCAUCCAATT against Thy1,-0.954
11,GCCAGGCAAAUUACAUCGCTT against Shroom1,0.303
12,GCCCUUACAUAAUAGCUUGTT against Tacr2,1.56
13,GCCUCCAUUAUUUGUUCUGTT against Olfr1058,-0.177
14,GGUUGAUAAAGGAGCCAUCTT against Mcts1,1.02
15,GCAUUCGUUCGGCACGUGUTT against Bcl2l14,-0.0672
16,GGUUUAGGGUCAAGAUAUUTT against Ttf2,-1.39
17,GGAUCAACAUCAGAGUUCUTT against Zfp119b,-0.562
18,GGAGGUACCACAAAAGGCATT against Kif2c,0.0217
19,GAGUGAUGCGCAUUUCGAGTT against Sf3b5,-2.53 (active)
20,CCUCAACACUCAGCUCAAUTT against Ifna14,-2.67 (active)
